Our source for the inhibition values is PubChem BioAssay AID493152 (Sanford-Burnham Center for Chemical Genomics, 2011).

The structures appear in SMILES notation. The list shows a part of the results. A number with no mark means an inactive call. Activity calls are given as the source filed them.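 How the source made its calls: active means inhibition reaching a set limit in any replicate at 20 µM, the limit being 80% of the first screen's; inactive means the rest.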

The target of this experiment is DNA dC->dU-editing enzyme APOBEC-3G (Homo sapiens) (UniProt Q9HC16). Kind of experiment: human A3G ssDNA deamination inhibition, hit confirmation – biochemical, fluorescence, single-stranded DNA substrate, single concentration (AID 493152). The conditions noted are these: recombinant A3G ssDNA deaminase, UDG/FAM-TAMRA fluorescence; at 20 µM; stronger effect = higher value.
Chain of DNA dC->dU-editing enzyme APOBEC-3G (Homo sapiens) (Q9HC16 whole entry, looked up): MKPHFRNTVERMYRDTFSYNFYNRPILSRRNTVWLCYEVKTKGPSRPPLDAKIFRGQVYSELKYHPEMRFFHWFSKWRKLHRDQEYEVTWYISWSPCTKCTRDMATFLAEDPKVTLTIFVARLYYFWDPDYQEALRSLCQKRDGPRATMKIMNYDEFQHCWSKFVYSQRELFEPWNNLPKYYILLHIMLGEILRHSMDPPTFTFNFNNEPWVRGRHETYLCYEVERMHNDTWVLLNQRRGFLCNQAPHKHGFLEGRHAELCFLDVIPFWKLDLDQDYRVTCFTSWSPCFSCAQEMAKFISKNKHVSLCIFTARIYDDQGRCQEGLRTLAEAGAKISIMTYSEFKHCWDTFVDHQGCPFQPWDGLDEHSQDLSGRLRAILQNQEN
In general, inhibition refers to the change of the read-out against control, counted positive when it falls. `Cc1cc(C)c2c(-c3ccc(F)cc3)c(C#N)c(=O)n(C)c2n1`: the inhibition was -1.37%. Take `Cc1cc(-c2n[nH]c(=S)n2-c2ccc(C)c(C)c2)no1`: the inhibition was 74.9% (active). Take `O=c1[nH]c2ccccc2n2c(-c3ccccc3)nnc12`: the inhibition was 26% (active).

For the compound `CCOc1cc(C(=S)N2CCOCC2)ccc1O`, the inhibition is 65.3% (active). With `C=C(C)C(=O)Nc1cccc(C2=NOC3(C2)C[C@H](C(N)=O)N(C(=O)C(c2ccccc2)c2ccccc2)C3)c1` (some centres undefined), the inhibition is 44.3% (active).

For the compound `COc1cccc(C(=O)CC(=O)C(=O)Nc2ccc([N+](=O)[O-])cc2C)c1`, the inhibition is 2.17%. For `Fc1ccccc1/C=N/n1c(-c2cccnc2)n[nH]c1=S`, the inhibition is 84.9% (active). For `Cc1ccc(C(=O)c2c(NC(=O)c3ccccc3)sc(C)c2C)cc1`, the inhibition was 24.2% (active). In the case of `Cc1ccnc(-n2sc3ccccc3c2=O)n1`, the inhibition was 55.1% (active). Take `O=C1CC(Sc2ncn[nH]2)C(=O)N1c1ccccc1` (centres undefined): the inhibition is 40.4% (active).

For the compound `CCC(CC)c1nnc(NC(=O)C2CCN(C(=O)c3ccco3)CC2)s1`, the inhibition is 24.5% (active). The same measure for `O=C(Cn1cnc([N+](=O)[O-])n1)NCCc1ccccc1`: 11.3% (active); for `CC(C)(C)c1nnc(NC(=O)C2c3ccccc3Oc3ccccc32)s1`: 31.2% (active); for `Cc1noc(C)c1CSc1nc2cc(S(=O)(=O)N3CCOCC3)ccc2o1`: 71.6% (active). In the case of `CC(=O)N(C1=C(Cl)C(=O)c2ccccc2C1=O)c1ccc(C(=O)O)cc1`, the inhibition is 99.2% (active). In the case of `CCn1c(CN2C(=O)CSc3ccccc32)n[nH]c1=S`, the inhibition is 23.9%.

Regarding `Cc1ccc(NC(=O)c2sc3nc(N)c(C#N)cc3c2N)cc1`, the inhibition is -7.68%. For the compound `Nc1ccccc1SC(C[N+](=O)[O-])c1ccccc1` (centres undefined), the inhibition is 83.4% (active).

For `CCc1c(C)[nH]c(=S)c(C#N)c1C`, the inhibition is 89.2% (active). On to `S=c1[nH]nc(-c2ccco2)n1/N=C/c1ccccc1`, for which the inhibition is -3.73% (active). The figure for `COc1ccc(N2C(=O)CC(Sc3n[nH]c(-c4ccc(C)cc4)n3)C2=O)cc1` (centres undefined) is 46% (active); for `Cc1n[nH]c(=S)n1/N=C/c1ccc(Br)o1` it is 80.4% (active); for `Fc1ccc(Nc2nnns2)cc1` it is 23.7% (active). For the compound `COCc1c(N)c(C)nc(Cl)c1C#N`, the inhibition is 84.5% (active).
